Inconclusive results are not listed. Some structures have more than one record in an assay (separate samples or runs), and their calls can disagree. The source made the active and inactive calls. The calls were made as follows, unless noted: active = hit-call score of the fitted dose curve at least 0.9, where 1 is the maximum; inconclusive = response in the unintended direction; inactive = score below 0.9.
What was measured:
[1] = ATG_M_19_CIS: Attagene CIS-FACTORIAL HepG2 Assay for M19 Transcription Factor (Internal Marker) (AID 2282939; active = hit-call score of the fitted dose curve at least 0.9, where 1 is the maximum; inactive = score below 0.9); conditions: HepG2 Attagene CIS-FACTORIAL M19 internal marker reporter; actives raise or lower the signal
Procedure, shortened: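 Signals come from fluorescence of labelled reporter-specific PCR fragments resolved by capillary electrophoresis, following 24 h treatment of HepG2 cells transfected with cis-promoter reporter units; activity was fitted in both directions relative to DMSO.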

[2] = ATG_FoxO_CIS: Attagene CIS-FACTORIAL HepG2 Assay for human Forkhead box O (FoxO) (AID 2282943; active = hit-call score of the fitted dose curve at least 0.9, where 1 is the maximum; inactive = score below 0.9); conditions: HepG2 Attagene cis-reporter, FoxO element, mRNA; actives raise or lower the signal
Procedure, shortened: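 HepG2 cells transiently transfected with cis-element-driven reporter units report endogenous FoxO activity. After 24 h chemical exposure, reporter mRNA quantified by RT-PCR, fluorescent labeling, HpaI digestion and capillary electrophoresis; bidirectional fit versus DMSO.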

[3] = ATG_GRE_CIS: Attagene CIS-FACTORIAL HepG2 Assay for human Glucocorticoid Response Elements (GRE) (AID 2282947; active = hit-call score of the fitted dose curve at least 0.9, where 1 is the maximum; inactive = score below 0.9); conditions: HepG2 GRE cis-reporter, Attagene multiplex mRNA; actives raise or lower the signal
Procedure, shortened: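 Read-out: fluorescent reporter-transcript fragments separated by capillary electrophoresis after RT-PCR. Transiently transfected HepG2 cells carrying cis-element-driven reporter units were dosed for 24 h; gain or loss of signal fitted against DMSO control.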

[4] = biological target: Hypoxia-inducible factor 1-alpha (Homo sapiens) (UniProt Q16665); experiment: ATG_HIF1a_CIS: Attagene CIS-FACTORIAL HepG2 Assay for human Hypoxia Inducible Factor 1 (HIF1A) (AID 2282951; active = hit-call score of the fitted dose curve at least 0.9, where 1 is the maximum; inactive = score below 0.9); conditions: HepG2 Attagene cis-factorial HIF1a reporter transcription; actives raise or lower the signal
Procedure, shortened: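 HepG2 cells transiently transfected with multiple cis-regulated reporter transcription units measure endogenous transcription factor activity. After 24 h exposure, reporter mRNA is quantified by RT-PCR with 6-FAM labelling, HpaI digestion and capillary electrophoresis. Bidirectional fitting against DMSO.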

[5] = ATG_PBREM_CIS: Attagene CIS-FACTORIAL HepG2 Assay for human Phenobarbital-responsive Enhancer Module (PBREM) (AID 2282955; active = hit-call score of the fitted dose curve at least 0.9, where 1 is the maximum; inactive = score below 0.9); conditions: HepG2 PBREM cis-reporter, Attagene multiplexed transcription; actives raise or lower the signal
Procedure, shortened: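 HepG2 cells transiently transfected with multiple cis-regulated reporter units measure endogenous transcription factor activity; 24 h compound exposure. Reporter mRNA quantified by RT-PCR, fluorescent labelling, HpaI digestion and capillary electrophoresis; bidirectional fit versus DMSO.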

[6] = ATG_RORE_CIS: Attagene CIS-FACTORIAL HepG2 Assay for human RAR-related Orphan Receptor Element (RORE) (AID 2282959; active = hit-call score of the fitted dose curve at least 0.9, where 1 is the maximum; inactive = score below 0.9); conditions: HepG2 Attagene cis-factorial RORE reporter, mRNA; actives raise or lower the signal
Procedure, shortened: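 HepG2 cells carrying transiently transfected cis-regulated reporter units; RORE-driven reporter mRNA quantified 24 h post-dosing by RT-PCR, 6-FAM primer extension, HpaI digestion and capillary electrophoresis. Bidirectional fit versus DMSO.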

[7] = biological target: Hepatocyte nuclear factor 4-alpha (Homo sapiens) (UniProt P41235); experiment: ATG_HNF4a_TRANS: Attagene TRANS-FACTORIAL HepG2 Assay for human Hepatocyte Nuclear Factor 4 alpha (HNF4a) (AID 2282982); conditions: HepG2 HNF4a transactivation reporter, mRNA readout
Procedure, shortened: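 Transient MRTU transfection of HepG2, 24 h dosing. Readout: reporter mRNA via RT-PCR + capillary electrophoresis, fluorescence; activity fit upward relative to DMSO control.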

[8] = ATG_M_06_TRANS: Attagene TRANS-FACTORIAL HepG2 Assay for M06 Transcription Factor (Internal Marker) (AID 2282983); conditions: HepG2 Attagene TRANS M06 internal marker reporter;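 also: reporter transcript level by RT-PCR then capillary electrophoresis fluorescence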
Procedure, shortened: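 Human liver HepG2 cells bearing transiently transfected chimeric NR-GAL4 reporter units were treated with chemicals for 24 h. Total RNA was reverse-transcribed, reporter sequences amplified and labelled, then quantified by capillary electrophoresis. Activity was fitted upward relative to DMSO.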

[9] = ATG_NRF2_ARE_CIS: Attagene CIS-FACTORIAL HepG2 Assay for human Nuclear Factor Erythroid 2 Related Factor 2 (NFR2) response to Antioxidant Response Elements (ARE) (AID 2282992; active = hit-call score of the fitted dose curve at least 0.9, where 1 is the maximum; inactive = score below 0.9;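 as to AC50: reporter mRNA level measured by RT-PCR and capillary electrophoresis fluorescence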); conditions: HepG2 Attagene ARE/NRF2 reporter, transcription factor activity; actives raise or lower the signal
Procedure, shortened: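 Endogenous transcription factor activity in human liver HepG2 cells is tracked via a cis-element-driven reporter within a multiplexed set. mRNA induction is read by RT-PCR and capillary electrophoresis after 24 h, with DMSO as baseline.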

[10] = biological target: human Peroxisome Proliferator-activated Receptor alpha (PPARa), PPARA (gene 5465) (UniProt Q07869); experiment: ATG_PPARa_TRANS: Attagene TRANS-FACTORIAL HepG2 Assay for human Peroxisome Proliferator-activated Receptor alpha (PPARa) (AID 2283001);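 as to AC50: potency for gain of reporter signal over DMSO so agonist or activator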
Procedure, shortened: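 Transient HepG2 transfection, GAL4-UAS reporters, NR-Gal4 chimeras; 24 h compound exposure. Readout: reporter transcripts by RT-PCR, 6-FAM primer extension, HpaI digest, capillary electrophoresis. Positive direction vs DMSO baseline.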

[11] = biological target: Peroxisome proliferator-activated receptor gamma (Homo sapiens) (UniProt P37231); experiment: ATG_PPARg_TRANS: Attagene TRANS-FACTORIAL HepG2 Assay for human Peroxisome Proliferator-activated Receptor-gamma (PPARg) (AID 2283007)
Procedure, shortened: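 HepG2 cells are transiently transfected with GAL4-UAS reporter units driven by chimeric NR-Gal4 fusions and dosed for 24 h. Reporter mRNA is quantified by RT-PCR, 6-FAM labelling, HpaI digestion and capillary electrophoresis. Induction is scored against DMSO.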

[12] = biological target: Nuclear receptor subfamily 1 group I member 2 (Homo sapiens) (UniProt O75469); experiment: ATG_PXR_TRANS: Attagene TRANS-FACTORIAL HepG2 Assay for human Pregnane X Receptor (PXR) (AID 2283008)
Procedure, shortened: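 HepG2 transfected (FuGene 6) with GAL4-UAS reporter units + PXR-Gal4 chimera; dosed 24 h. Total RNA → oligo(dT) RT → PCR → 6-FAM primer extension → HpaI cut → CE. Gain-of-signal vs DMSO.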

[13] = biological target: Retinoic acid receptor RXR-alpha (Homo sapiens) (UniProt P19793); experiment: ATG_RXRa_TRANS: Attagene TRANS-FACTORIAL HepG2 Assay for human Retinoid X Receptor alpha (RXRa) (AID 2283012)
Procedure, shortened: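 Read-out: fluorescent reporter-transcript fragments quantified by capillary electrophoresis after RT-PCR. Transiently transfected HepG2 cells carrying GAL4-UAS reporters and NR-GAL4 chimeras were exposed to chemical for 24 h; activity scored as increase over DMSO.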

[14] = biological target: human Thyroid Receptor alpha (THRa1), THRA (gene 7067) (UniProt P10827); experiment: ATG_THRa1_TRANS: Attagene TRANS-FACTORIAL HepG2 Assay for human Thyroid Receptor alpha (THRa1) (AID 2283014)
Procedure, shortened: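 First, HepG2 cells receive multiple GAL4-UAS reporter units and the chimeric receptor. They are then dosed for 24 h, after which RNA is reverse-transcribed, amplified, labelled, HpaI-cut and sized by capillary electrophoresis; gain relative to DMSO is scored.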

[15] = biological target: Cellular tumor antigen p53 (Homo sapiens) (UniProt P04637); experiment: TOX21_p53_BLA_p2_ratio: Tox21 HCT-116 p53 Agonism Beta-lactamase Assay, Ratio, Phase 2 (AID 2283592)
Procedure, shortened: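 Cleaved-to-uncleaved substrate ratio (460 vs 530 nm) measured in HCT116 cells with an inducible beta-lactamase reporter linked to p53 activity. Compounds incubated 16 h at 37C before 2 h room-temperature CCF4-AM loading.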

[16] = biological target: Cellular tumor antigen p53 (Homo sapiens) (UniProt P04637); experiment: TOX21_p53_BLA_p3_ratio: Tox21 HCT-116 p53 Agonism Beta-lactamase Assay, Ratio, Phase 3 (AID 2283596)
Procedure, shortened: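 Cells were seeded at 4000/well, rested 5 h at 37C, then dosed with DMSO compound solutions (217-fold dilution) for 16 h. CCF4-AM substrate was loaded for 2 h at room temperature, and the 460/530 nm emission ratio was fitted for gain of signal versus DMSO.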

[17] = biological target: Cellular tumor antigen p53 (Homo sapiens) (UniProt P04637); experiment: TOX21_p53_BLA_p5_ratio: Tox21 HCT-116 p53 Agonism Beta-lactamase Assay, Ratio, Phase 5 (AID 2283599)
Procedure, shortened: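 HCT-116 p53-bla cells (4000/well) plated 5 h, dosed with compound (217-fold DMSO dilution) for 16 h at 37 C; CCF4-AM substrate 2 h at room temperature. Activity is the 460/530 nm emission ratio (405 nm excitation), fitted in gain-of-signal direction versus DMSO.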

[18] = TOX21_p53_BLA_p5_viability: Viability Assessment in the Tox21 HCT-116 p53 Agonism Beta-lactamase Assay, Phase 5 (AID 2283600)
Procedure, shortened: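 Viability is taken from cellular ATP content, measured by luciferase luminescence in the same wells after the beta-lactamase ratio read. Cells are seeded at 4000 per well and exposed to DMSO-dissolved compounds, diluted 217-fold, for 16 h.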

[19] = biological target: Heat shock factor protein 1 (Homo sapiens) (UniProt Q00613); experiment: ATG_HSE_CIS: Attagene CIS-FACTORIAL HepG2 Assay for human Heat Shock Transcription Factor 1 (HSE) (AID 2282953; active = hit-call score of the fitted dose curve at least 0.9, where 1 is the maximum; inactive = score below 0.9); conditions: HepG2 HSE cis-reporter, Attagene RNA transcription; actives raise or lower the signal
Procedure, shortened: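 Endogenous transcription factor activity captured via cis-promoter reporter units transfected into HepG2; treatment lasted 24 h. Fluorescence intensity of reporter fragments analysed with bidirectional curve fitting, DMSO baseline.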

[20] = biological target: Cellular tumor antigen p53 (Homo sapiens) (UniProt P04637); experiment: TOX21_p53_BLA_p4_ratio: Tox21 HCT-116 p53 Agonism Beta-lactamase Assay, Ratio, Phase 4 (AID 2283601)
Procedure, shortened: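 HCT-116 p53 beta-lactamase reporter cells (4000/well) preincubated 5 h, then compound (217-fold dilution of DMSO stock) for 16 h at 37C. CCF4-AM substrate added 2 h at room temperature; 460/530 nm emission ratio fitted upward versus DMSO.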

Measured: AC50

Sequence of human Peroxisome Proliferator-activated Receptor alpha (PPARa), PPARA (gene 5465) (Q07869 whole entry, looked up, the tested form may be a part): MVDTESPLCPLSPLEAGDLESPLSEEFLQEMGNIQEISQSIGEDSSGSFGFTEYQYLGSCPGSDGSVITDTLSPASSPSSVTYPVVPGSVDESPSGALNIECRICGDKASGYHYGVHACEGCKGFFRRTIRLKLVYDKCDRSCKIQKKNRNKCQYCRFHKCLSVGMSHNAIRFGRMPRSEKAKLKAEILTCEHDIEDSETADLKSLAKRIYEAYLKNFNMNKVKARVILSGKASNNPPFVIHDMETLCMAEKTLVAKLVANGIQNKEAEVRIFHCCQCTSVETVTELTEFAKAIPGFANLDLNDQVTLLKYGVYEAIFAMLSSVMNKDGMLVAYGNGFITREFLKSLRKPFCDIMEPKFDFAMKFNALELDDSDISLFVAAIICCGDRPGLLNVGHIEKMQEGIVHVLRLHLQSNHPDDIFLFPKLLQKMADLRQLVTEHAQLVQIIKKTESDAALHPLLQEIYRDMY
Sequence of Cellular tumor antigen p53 (Homo sapiens) (P04637 whole entry, looked up): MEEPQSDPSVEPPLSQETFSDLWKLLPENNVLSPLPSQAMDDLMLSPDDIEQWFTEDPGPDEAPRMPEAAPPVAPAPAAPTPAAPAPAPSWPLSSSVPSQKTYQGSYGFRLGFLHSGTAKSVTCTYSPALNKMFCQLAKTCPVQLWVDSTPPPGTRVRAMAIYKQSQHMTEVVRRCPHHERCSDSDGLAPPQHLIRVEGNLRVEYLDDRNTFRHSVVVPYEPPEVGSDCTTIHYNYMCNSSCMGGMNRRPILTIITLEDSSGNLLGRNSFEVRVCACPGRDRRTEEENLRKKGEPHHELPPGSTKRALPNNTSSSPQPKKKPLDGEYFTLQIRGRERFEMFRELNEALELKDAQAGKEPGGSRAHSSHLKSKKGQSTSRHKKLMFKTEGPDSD
Sequence of Retinoic acid receptor RXR-alpha (Homo sapiens) (P19793 whole entry, looked up, the tested form may be a part): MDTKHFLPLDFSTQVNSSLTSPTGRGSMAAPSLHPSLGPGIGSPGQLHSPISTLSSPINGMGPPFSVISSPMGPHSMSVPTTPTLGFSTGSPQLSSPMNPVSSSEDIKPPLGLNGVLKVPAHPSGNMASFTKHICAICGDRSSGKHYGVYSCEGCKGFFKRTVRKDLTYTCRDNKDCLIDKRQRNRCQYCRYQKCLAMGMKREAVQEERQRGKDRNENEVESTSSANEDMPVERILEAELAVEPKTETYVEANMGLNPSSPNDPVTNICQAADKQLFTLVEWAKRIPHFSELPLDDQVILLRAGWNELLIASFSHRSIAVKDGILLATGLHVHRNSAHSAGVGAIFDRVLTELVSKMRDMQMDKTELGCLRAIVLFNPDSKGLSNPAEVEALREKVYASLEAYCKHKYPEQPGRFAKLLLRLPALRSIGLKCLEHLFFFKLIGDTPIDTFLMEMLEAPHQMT
Sequence of Hypoxia-inducible factor 1-alpha (Homo sapiens) (Q16665 whole entry, looked up): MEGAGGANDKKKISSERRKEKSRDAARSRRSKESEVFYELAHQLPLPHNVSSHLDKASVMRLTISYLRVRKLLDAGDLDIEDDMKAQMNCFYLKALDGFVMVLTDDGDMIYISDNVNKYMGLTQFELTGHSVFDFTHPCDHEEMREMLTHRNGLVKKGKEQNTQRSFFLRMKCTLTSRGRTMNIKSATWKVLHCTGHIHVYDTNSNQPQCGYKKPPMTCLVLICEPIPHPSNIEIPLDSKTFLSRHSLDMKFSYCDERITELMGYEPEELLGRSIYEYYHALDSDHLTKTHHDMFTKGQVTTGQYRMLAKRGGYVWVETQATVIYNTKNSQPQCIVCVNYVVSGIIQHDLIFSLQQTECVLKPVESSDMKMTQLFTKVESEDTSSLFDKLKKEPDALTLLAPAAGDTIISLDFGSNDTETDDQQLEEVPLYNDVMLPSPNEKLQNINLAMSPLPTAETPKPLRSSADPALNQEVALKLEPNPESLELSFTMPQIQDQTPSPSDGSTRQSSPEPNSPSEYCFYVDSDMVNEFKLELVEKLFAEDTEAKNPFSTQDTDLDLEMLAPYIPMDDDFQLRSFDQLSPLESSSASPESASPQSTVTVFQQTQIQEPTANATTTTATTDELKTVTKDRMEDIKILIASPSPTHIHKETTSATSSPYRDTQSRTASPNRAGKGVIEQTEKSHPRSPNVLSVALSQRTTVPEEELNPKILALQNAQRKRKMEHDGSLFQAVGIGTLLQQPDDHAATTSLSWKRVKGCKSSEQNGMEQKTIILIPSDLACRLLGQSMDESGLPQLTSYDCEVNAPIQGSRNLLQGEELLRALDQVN
Sequence of human Thyroid Receptor alpha (THRa1), THRA (gene 7067) (P10827 whole entry, looked up, the tested form may be a part): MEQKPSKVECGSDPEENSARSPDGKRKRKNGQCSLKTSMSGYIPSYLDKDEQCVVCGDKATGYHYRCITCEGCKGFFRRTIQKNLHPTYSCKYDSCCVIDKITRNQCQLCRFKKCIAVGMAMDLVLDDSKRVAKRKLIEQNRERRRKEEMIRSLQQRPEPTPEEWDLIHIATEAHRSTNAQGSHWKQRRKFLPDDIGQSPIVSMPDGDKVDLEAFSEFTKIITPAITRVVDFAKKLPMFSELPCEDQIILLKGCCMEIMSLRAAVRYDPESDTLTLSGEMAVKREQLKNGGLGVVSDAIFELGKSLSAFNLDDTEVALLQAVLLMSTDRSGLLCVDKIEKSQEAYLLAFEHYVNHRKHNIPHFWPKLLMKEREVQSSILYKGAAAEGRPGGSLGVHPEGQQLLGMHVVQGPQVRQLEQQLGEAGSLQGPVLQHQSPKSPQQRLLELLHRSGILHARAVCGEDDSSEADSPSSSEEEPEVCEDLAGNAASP
Sequence of Hepatocyte nuclear factor 4-alpha (Homo sapiens) (P41235 whole entry, looked up): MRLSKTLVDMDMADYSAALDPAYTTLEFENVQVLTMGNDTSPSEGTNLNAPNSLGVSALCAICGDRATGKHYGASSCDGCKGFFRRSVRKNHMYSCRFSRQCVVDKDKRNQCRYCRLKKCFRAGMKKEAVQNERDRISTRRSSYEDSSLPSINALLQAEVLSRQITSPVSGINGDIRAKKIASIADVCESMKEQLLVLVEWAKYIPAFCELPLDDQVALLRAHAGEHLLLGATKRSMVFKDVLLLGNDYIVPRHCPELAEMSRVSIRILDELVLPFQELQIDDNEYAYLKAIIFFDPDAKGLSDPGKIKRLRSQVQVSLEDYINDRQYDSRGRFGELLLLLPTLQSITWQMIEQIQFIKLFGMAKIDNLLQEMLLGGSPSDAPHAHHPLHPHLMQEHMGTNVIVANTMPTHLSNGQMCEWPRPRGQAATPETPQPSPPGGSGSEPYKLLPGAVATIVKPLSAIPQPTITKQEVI
Sequence of Heat shock factor protein 1 (Homo sapiens) (Q00613 whole entry, looked up, the tested form may be a part): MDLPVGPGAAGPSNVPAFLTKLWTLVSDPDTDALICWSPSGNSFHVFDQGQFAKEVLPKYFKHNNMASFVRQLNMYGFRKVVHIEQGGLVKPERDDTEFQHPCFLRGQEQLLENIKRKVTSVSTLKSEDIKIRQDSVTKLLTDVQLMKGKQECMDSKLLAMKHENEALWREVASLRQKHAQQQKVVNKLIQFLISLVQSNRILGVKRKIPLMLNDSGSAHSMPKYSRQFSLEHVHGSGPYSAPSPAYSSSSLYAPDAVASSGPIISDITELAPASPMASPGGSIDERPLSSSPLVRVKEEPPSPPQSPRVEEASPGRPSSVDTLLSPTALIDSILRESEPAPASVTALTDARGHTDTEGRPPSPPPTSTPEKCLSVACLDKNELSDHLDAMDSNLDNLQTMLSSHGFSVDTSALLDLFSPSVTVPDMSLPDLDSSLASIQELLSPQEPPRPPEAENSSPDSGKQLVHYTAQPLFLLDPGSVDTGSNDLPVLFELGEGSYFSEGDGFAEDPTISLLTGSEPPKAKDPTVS
Sequence of Peroxisome proliferator-activated receptor gamma (Homo sapiens) (P37231 whole entry, looked up, the tested form may be a part): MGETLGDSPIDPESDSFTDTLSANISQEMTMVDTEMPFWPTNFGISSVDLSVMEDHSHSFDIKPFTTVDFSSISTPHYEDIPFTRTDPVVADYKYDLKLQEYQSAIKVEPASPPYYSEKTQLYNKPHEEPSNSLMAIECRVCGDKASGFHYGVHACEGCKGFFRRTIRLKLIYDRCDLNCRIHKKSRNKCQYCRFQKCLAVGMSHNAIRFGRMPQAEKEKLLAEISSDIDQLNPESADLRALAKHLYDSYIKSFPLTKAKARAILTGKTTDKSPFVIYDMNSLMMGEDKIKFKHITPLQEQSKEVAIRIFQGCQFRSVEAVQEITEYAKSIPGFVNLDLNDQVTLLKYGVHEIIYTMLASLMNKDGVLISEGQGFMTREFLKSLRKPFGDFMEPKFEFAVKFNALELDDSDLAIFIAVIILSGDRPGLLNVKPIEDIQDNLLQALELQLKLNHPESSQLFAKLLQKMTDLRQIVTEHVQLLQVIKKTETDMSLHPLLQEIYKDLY
Sequence of Nuclear receptor subfamily 1 group I member 2 (Homo sapiens) (O75469 whole entry, looked up, the tested form may be a part): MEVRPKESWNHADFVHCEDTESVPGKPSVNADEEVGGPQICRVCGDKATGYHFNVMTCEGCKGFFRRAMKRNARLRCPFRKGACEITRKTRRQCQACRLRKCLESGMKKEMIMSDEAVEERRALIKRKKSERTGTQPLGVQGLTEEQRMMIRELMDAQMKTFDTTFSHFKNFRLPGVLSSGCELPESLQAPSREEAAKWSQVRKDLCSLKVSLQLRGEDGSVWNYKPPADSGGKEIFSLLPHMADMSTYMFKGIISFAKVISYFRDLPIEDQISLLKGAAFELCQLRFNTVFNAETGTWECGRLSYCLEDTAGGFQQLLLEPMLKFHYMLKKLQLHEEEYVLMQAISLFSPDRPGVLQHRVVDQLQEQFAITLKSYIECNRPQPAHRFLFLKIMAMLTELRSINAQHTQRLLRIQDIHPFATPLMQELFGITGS

CCCCCCCCCCCCCCCC[N+](C)(C)C
inactive: [1] | [2] | [4] | [5] | [6] | [8] | [9] | [12] | [13]
active: [3] 48.5 µM | [7] 27.6 µM | [10] 49.2 µM | [11] 27.4 µM

O=CNC(N1CCN(C(NC=O)C(Cl)(Cl)Cl)CC1)C(Cl)(Cl)Cl (configuration not stated)
inactive: [1] | [2] | [3] | [5] | [7] | [8] | [9] | [11] | [13] | [14] | [15] | [16] | [17] | [18]
active: [12] 6.57 µM

N#CCCCCC#N
inactive: [1] | [3] | [4] | [19] | [5] | [6] | [8] | [9] | [13] | [14] | [15] | [16] | [17] | [18]

CC(C)COP(=O)(OCC(C)C)OCC(C)C
active: [9] 37 µM | [11] 49.8 µM | [12] 1.52 µM
inactive: [1] | [3] | [4] | [19] | [6] | [8] | [14] | [16] | [17] | [20]

CN1C[C@H](C(=O)N[C@]2(C)O[C@@]3(O)[C@@H]4CCCN4C(=O)[C@H](Cc4ccccc4)N3C2=O)C=C2c3cccc4[nH]cc(c34)C[C@H]21
inactive: [1] | [2] | [3] | [19] | [5] | [6] | [14] | [15] | [17] | [18] | [20]
active: [9] 27 µM | [12] 0.534 µM

CCC[N+](=O)[O-]
inactive: [1] | [4] | [19] | [5] | [6] | [7] | [8] | [9] | [12] | [14] | [15] | [16] | [17] | [18] | [20]

O=C(O)COc1ccccc1
inactive: [1] | [3] | [5] | [8] | [9] | [10] | [11] | [12] | [13] | [15] | [16] | [17] | [18] | [20]

c1ccc(P(c2ccccc2)c2ccccc2)cc1
inactive: [1] | [3] | [4] | [19] | [5] | [8] | [11] | [17] | [18]
active: [9] 21.5 µM | [12] 6.89 µM

CCCCCCCCCCCC#N
active: [11] 80.6 µM | [12] 19.5 µM
inactive: [1] | [2] | [3] | [19] | [5] | [6] | [10] | [13] | [14] | [15] | [16] | [17] | [18] | [20]

CC1(C)[C@H](C(=O)O[C@H](C#N)c2cccc(Oc3ccccc3)c2)[C@@H]1C=C(Br)Br
inactive: [1] | [3] | [4] | [19] | [9] | [14] | [15] | [16] | [17] | [20]
active: [11] 2.94 µM | [12] 0.166 µM | [17] 82.2 µM
